Assay [1] can be described thus: ATG_M_61_CIS: Attagene CIS-FACTORIAL HepG2 Assay for M61 Transcription Factor (Internal Marker) (AID 2282937; active = hit-call score of the fitted dose curve at least 0.9, where 1 is the maximum; inactive = score below 0.9). The conditions noted are these: HepG2 Attagene CIS-FACTORIAL M61 internal marker reporter; actives raise or lower the signal. In short, it runs like this:
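Fluorescence from labelled cDNA fragments, separated by capillary electrophoresis, quantifies reporter induction. HepG2 cells bearing transiently transfected cis-promoter MRTUs were incubated with test chemical for 24 h; DMSO defined baseline for gain/loss fitting.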

A short description of assay [2]: ATG_GRE_CIS: Attagene CIS-FACTORIAL HepG2 Assay for human Glucocorticoid Response Elements (GRE) (AID 2282947; active = hit-call score of the fitted dose curve at least 0.9, where 1 is the maximum; inactive = score below 0.9). The conditions noted are these: HepG2 GRE cis-reporter, Attagene multiplex mRNA; actives raise or lower the signal. A digest of the protocol:
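Assay uses human hepatoma HepG2 cells transfected with cis-promoter reporter units, exposed 24 h. mRNA from reporters detected by RT-PCR plus capillary electrophoresis; DMSO serves as negative control and baseline.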

A short description of assay [3]: ATG_M_06_CIS: Attagene CIS-FACTORIAL HepG2 Assay for M06 Transcription Factor (Internal Marker) (AID 2282950; active = hit-call score of the fitted dose curve at least 0.9, where 1 is the maximum; inactive = score below 0.9). The conditions noted are these: HepG2 Attagene CIS-FACTORIAL M06 internal marker reporter; actives raise or lower the signal. A digest of the protocol:
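One of many multiplexed endpoints: HepG2 reporter mRNA after 24 h dosing, detected by RT-PCR and capillary electrophoresis fluorescence; gain or loss of signal analysed against DMSO.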

A short description of assay [4]: ATG_PPRE_CIS: Attagene CIS-FACTORIAL HepG2 Assay for human Peroxisome Proliferator-activated Response Element (PPRE) (AID 2282958; active = hit-call score of the fitted dose curve at least 0.9, where 1 is the maximum; inactive = score below 0.9). The conditions noted are these: HepG2 PPRE cis-element reporter, Attagene transcription factor profiling; actives raise or lower the signal. A digest of the protocol:
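Multiplexed reporter transcription units under cis-regulatory promoters were transfected into HepG2 cells to capture endogenous factor activity. A 24 h incubation preceded RNA isolation and fluorescent RT-PCR fragment analysis.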

A short description of assay [5]: ATG_RORE_CIS: Attagene CIS-FACTORIAL HepG2 Assay for human RAR-related Orphan Receptor Element (RORE) (AID 2282959; active = hit-call score of the fitted dose curve at least 0.9, where 1 is the maximum; inactive = score below 0.9). The conditions noted are these: HepG2 Attagene cis-factorial RORE reporter, mRNA; actives raise or lower the signal. A digest of the protocol:
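Fluorescence intensity of reporter-specific cDNA fragments, separated by capillary electrophoresis, gives the signal. Source: HepG2 liver cells transiently transfected with cis-element reporters and exposed 24 h; DMSO-normalized bidirectional fit.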

Assay [6] is described as follows: ATG_M_19_TRANS: Attagene TRANS-FACTORIAL HepG2 Assay for M19 Transcription Factor (Internal Marker) (AID 2282974). The conditions noted are these: HepG2 Attagene TRANS-FACTORIAL M19 internal marker reporter. A digest of the protocol: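 Measured here: internal-marker reporter transcript from HepG2 cells transfected with MRTUs, harvested at 24 h. cDNA PCR products were 6-FAM labelled by primer extension, cut with HpaI for 2 h at 37 C, and resolved by CE.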

The nature of assay [7]: ATG_M_06_TRANS: Attagene TRANS-FACTORIAL HepG2 Assay for M06 Transcription Factor (Internal Marker) (AID 2282983). The conditions noted are these: HepG2 Attagene TRANS M06 internal marker reporter. A digest of the protocol: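 HepG2 cells transiently transfected with multiplexed GAL4-UAS reporter transcription units; after 24 h compound exposure, reporter mRNA measured by RT-PCR, FAM-labelled primer extension, HpaI digestion and capillary electrophoresis. Gain-of-signal fitted versus DMSO baseline; background control readout.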

The target in assay [8] is Nuclear respiratory factor 1 (Homo sapiens) (UniProt Q16656). Put plainly: ATG_NRF1_CIS: Attagene CIS-FACTORIAL HepG2 Assay for human Nuclear Respiratory Factor 1 (NRF1) Orphan Gene (AID 2282987; active = hit-call score of the fitted dose curve at least 0.9, where 1 is the maximum; inactive = score below 0.9). The conditions noted are these: HepG2 NRF1 cis-element reporter, Attagene multiplex; actives raise or lower the signal. A digest of the protocol: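 Transcriptional reporter readout, one component of a 52-endpoint multiplexed HepG2 panel. Exposure 24 h; mRNA detected via RT-PCR and fluorescent capillary electrophoresis; fitting in both directions against DMSO.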

The target in assay [9] is Retinoic acid receptor RXR-alpha (Homo sapiens) (UniProt P19793). Put plainly: ATG_RXRa_TRANS: Attagene TRANS-FACTORIAL HepG2 Assay for human Retinoid X Receptor alpha (RXRa) (AID 2283012). In short, it runs like this:
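HepG2 cells transiently transfected with multiplexed GAL4-UAS reporter units and chimeric NR-GAL4 fusions, dosed 24 h. Reporter mRNA measured by RT-PCR, FAM labelling, HpaI digestion and capillary electrophoresis; gain-of-signal fitted relative to DMSO baseline.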

Assay [10] addresses Cellular tumor antigen p53 (Homo sapiens) (UniProt P04637). In words: TOX21_p53_BLA_p2_ratio: Tox21 HCT-116 p53 Agonism Beta-lactamase Assay, Ratio, Phase 2 (AID 2283592). A digest of the protocol: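 HCT116 cells carrying a p53-responsive beta-lactamase reporter were plated, incubated 5 h at 37C, then dosed with compounds in DMSO (217-fold dilution) for 16 h. CCF4-AM substrate was added for 2 h at room temperature; the 460/530 nm emission ratio gave gain-of-signal activity relative to DMSO.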

For assay [11] the target is unchanged. Put plainly: TOX21_p53_BLA_p3_ratio: Tox21 HCT-116 p53 Agonism Beta-lactamase Assay, Ratio, Phase 3 (AID 2283596). In short, it runs like this: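 HCT116 p53-bla cells (4000/well) given compound in DMSO (217-fold dilution) after 5 h, incubated 16 h at 37C. CCF4-AM substrate 2 h at room temperature; 460/530 nm emission ratio, gain fitted against DMSO.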
Assay [12] shares this target. In words: TOX21_p53_BLA_p5_ratio: Tox21 HCT-116 p53 Agonism Beta-lactamase Assay, Ratio, Phase 5 (AID 2283599). In short, it runs like this: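 Beta-lactamase reporter ratio (blue 460 nm over green 530 nm, 405 nm excitation) after 2 h CCF4-AM loading, in HCT-116 cells exposed 16 h at 37 C to compounds pinned at 217-fold dilution. Increases relative to DMSO baseline scored.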

The nature of assay [13]: TOX21_p53_BLA_p5_viability: Viability Assessment in the Tox21 HCT-116 p53 Agonism Beta-lactamase Assay, Phase 5 (AID 2283600). In short, it runs like this:
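Cells were plated at 4000/well, rested 5 h at 37C, then given compounds in DMSO (217-fold dilution) for 16 h at 37C, 5% CO2. Following the CCF4-AM beta-lactamase read, CellTiter-Glo was added and luminescence was read after 30 min at room temperature.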

Assay [14] is described as follows: ATG_EGR_CIS: Attagene CIS-FACTORIAL HepG2 Assay for human Early Growth Response 1 (EGR1) (AID 2282938; active = hit-call score of the fitted dose curve at least 0.9, where 1 is the maximum; inactive = score below 0.9). The conditions noted are these: HepG2 Attagene CIS-FACTORIAL EGR reporter mRNA; actives raise or lower the signal. A digest of the protocol: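 Cell-based multiplex transcription assay: HepG2 carrying transfected cis-element reporter units, 24 h chemical treatment. Fluorescence from capillary electrophoresis of RT-PCR products gives mRNA levels; fitting is bidirectional relative to DMSO.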

Assay [15] is described as follows: ATG_TGFb_CIS: Attagene CIS-FACTORIAL HepG2 Assay for human Transforming Growth Factor (TGF) (AID 2282967; active = hit-call score of the fitted dose curve at least 0.9, where 1 is the maximum; inactive = score below 0.9). The conditions noted are these: HepG2 Attagene CIS TGFb reporter, mRNA transcription; actives raise or lower the signal. A digest of the protocol:
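After a 24-hour incubation with compound, transfected HepG2 cells were lysed for RNA; reporter cDNA was amplified, fluorescently end-labeled and separated by CE. DMSO served as baseline for bidirectional fits.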

For assay [16], the target named is Nuclear receptor subfamily 1 group I member 2 (Homo sapiens) (UniProt O75469). Put plainly: ATG_PXR_TRANS: Attagene TRANS-FACTORIAL HepG2 Assay for human Pregnane X Receptor (PXR) (AID 2283008). A digest of the protocol:
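Measures mRNA induction of a GAL4-UAS-driven reporter in human HepG2 cells transiently expressing PXR fused to Gal4, following 24 h treatment. DMSO served as negative control and baseline.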

Assay [17] addresses human Retinoid X Receptor beta (RXRb), RXRB (gene 6257) (UniProt P28702). Put plainly: ATG_RXRb_TRANS: Attagene TRANS-FACTORIAL HepG2 Assay for human Retinoid X Receptor beta (RXRb) (AID 2283013). In short, it runs like this:
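HepG2 cells transiently transfected with multiplexed reporter units driven by GAL4-UAS and exogenous chimeric NR-Gal4 proteins; treated 24 h. Reporter mRNA measured by RT-PCR, 6-FAM labelling and capillary electrophoresis; gain-of-signal fitted versus DMSO baseline.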

Assay [18] deals with Cellular tumor antigen p53 (Homo sapiens) (UniProt P04637). In words: TOX21_p53_BLA_p4_ratio: Tox21 HCT-116 p53 Agonism Beta-lactamase Assay, Ratio, Phase 4 (AID 2283601). In short, it runs like this: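 Signal is the blue/green (460nm/530nm) ratio of cleaved versus uncleaved CCF4-AM substrate, read after 2 h substrate loading. Cells were HCT116 carrying the p53-responsive beta-lactamase reporter, dosed 16 h at 37C, 5% CO2; CellTiter-Glo measured in parallel.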

The target in assay [19] is Hepatocyte nuclear factor 4-alpha (Homo sapiens) (UniProt P41235). Put plainly: ATG_HNF4a_TRANS: Attagene TRANS-FACTORIAL HepG2 Assay for human Hepatocyte Nuclear Factor 4 alpha (HNF4a) (AID 2282982). The conditions noted are these: HepG2 HNF4a transactivation reporter, mRNA readout. In short, it runs like this: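 Transfected HepG2 reporter cells are dosed for 24 h; reporter RNA is reverse-transcribed, amplified, fluorescently labelled and HpaI-digested before CE sizing. Positive-direction fit against DMSO.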

The nature of assay [20]: ATG_NFI_CIS: Attagene CIS-FACTORIAL HepG2 Assay for human Nuclear Factor I (NFI) (AID 2282989; active = hit-call score of the fitted dose curve at least 0.9, where 1 is the maximum; inactive = score below 0.9). The conditions noted are these: HepG2 cis-regulatory reporter, NFI response element transcription; actives raise or lower the signal. A digest of the protocol: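 Reporter transcription driven by endogenous transcription factors in HepG2 cells; 24 h treatment. Quantitation by labelled RT-PCR fragments on capillary electrophoresis, gain- or loss-of-signal relative to DMSO.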

SMILES strings stand for the structures. Inconclusive results are not listed. The source made the active and inactive calls. Rule for the calls, unless noted: active = hit-call score of the fitted dose curve at least 0.9, where 1 is the maximum; inconclusive = response in the unintended direction; inactive = score below 0.9.

Sequence of Nuclear respiratory factor 1 (Homo sapiens) (Q16656 whole entry, looked up): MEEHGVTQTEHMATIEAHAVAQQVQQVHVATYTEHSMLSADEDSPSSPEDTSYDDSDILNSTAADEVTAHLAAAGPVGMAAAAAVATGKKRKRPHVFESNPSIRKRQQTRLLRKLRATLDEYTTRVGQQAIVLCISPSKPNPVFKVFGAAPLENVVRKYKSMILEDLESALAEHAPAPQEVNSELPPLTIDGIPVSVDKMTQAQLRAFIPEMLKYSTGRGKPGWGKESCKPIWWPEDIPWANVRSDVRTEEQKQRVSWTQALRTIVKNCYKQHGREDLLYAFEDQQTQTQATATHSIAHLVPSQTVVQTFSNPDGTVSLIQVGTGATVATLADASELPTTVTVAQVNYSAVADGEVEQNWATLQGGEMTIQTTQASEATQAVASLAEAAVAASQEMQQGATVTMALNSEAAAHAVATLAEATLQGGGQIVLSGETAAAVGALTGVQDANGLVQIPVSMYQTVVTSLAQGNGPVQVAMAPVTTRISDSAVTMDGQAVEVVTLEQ
Sequence of Retinoic acid receptor RXR-alpha (Homo sapiens) (P19793 whole entry, looked up, the tested form may be a part): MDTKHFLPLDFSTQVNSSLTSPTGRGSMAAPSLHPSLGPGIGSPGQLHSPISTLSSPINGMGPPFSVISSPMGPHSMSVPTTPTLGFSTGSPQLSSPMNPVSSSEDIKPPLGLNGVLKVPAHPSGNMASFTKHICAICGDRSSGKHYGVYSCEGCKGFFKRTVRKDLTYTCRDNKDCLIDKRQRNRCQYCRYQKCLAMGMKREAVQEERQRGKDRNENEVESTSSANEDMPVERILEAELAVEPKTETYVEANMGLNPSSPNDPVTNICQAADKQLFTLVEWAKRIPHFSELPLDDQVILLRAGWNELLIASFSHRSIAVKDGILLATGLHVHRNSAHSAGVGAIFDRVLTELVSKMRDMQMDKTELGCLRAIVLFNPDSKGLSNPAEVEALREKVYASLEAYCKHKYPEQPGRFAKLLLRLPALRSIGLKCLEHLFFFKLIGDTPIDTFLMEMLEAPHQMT
Sequence of Cellular tumor antigen p53 (Homo sapiens) (P04637 whole entry, looked up): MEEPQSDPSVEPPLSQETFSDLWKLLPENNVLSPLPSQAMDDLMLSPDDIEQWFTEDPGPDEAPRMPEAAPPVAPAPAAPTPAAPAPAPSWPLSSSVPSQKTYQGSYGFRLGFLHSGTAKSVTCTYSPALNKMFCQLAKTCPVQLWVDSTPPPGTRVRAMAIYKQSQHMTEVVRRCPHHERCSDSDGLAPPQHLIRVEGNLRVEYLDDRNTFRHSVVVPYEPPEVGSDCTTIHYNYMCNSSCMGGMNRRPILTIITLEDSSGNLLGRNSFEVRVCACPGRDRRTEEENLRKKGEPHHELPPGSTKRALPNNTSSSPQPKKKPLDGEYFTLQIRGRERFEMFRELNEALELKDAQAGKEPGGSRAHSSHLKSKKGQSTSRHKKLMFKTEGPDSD
Sequence of human Retinoid X Receptor beta (RXRb), RXRB (gene 6257) (P28702 whole entry, looked up, the tested form may be a part): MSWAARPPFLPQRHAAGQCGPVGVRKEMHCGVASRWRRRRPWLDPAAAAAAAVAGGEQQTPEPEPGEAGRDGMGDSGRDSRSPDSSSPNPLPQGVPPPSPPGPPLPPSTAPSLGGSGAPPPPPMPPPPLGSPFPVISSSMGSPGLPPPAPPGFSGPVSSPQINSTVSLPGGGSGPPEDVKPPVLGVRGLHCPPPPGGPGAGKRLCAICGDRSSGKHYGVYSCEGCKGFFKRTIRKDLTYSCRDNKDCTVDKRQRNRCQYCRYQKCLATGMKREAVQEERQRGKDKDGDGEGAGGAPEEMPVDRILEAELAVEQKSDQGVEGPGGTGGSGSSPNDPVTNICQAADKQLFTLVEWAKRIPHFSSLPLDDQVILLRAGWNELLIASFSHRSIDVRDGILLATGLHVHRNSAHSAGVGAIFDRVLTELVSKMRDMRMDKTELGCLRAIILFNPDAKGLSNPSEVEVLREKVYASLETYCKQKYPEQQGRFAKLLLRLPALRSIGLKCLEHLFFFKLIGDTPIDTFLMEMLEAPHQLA
Sequence of Nuclear receptor subfamily 1 group I member 2 (Homo sapiens) (O75469 whole entry, looked up, the tested form may be a part): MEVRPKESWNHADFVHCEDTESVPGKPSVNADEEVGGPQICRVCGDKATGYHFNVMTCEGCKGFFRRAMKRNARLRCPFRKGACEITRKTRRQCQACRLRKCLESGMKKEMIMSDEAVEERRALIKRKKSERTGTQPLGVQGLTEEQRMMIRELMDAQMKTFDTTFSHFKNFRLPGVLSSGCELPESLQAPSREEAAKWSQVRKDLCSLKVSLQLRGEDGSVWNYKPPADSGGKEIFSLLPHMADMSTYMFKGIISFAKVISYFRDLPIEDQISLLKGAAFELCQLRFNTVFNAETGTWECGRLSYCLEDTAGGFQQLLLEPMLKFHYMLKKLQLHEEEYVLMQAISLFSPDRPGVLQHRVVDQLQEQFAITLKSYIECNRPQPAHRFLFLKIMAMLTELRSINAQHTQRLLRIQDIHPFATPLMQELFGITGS
Sequence of Hepatocyte nuclear factor 4-alpha (Homo sapiens) (P41235 whole entry, looked up): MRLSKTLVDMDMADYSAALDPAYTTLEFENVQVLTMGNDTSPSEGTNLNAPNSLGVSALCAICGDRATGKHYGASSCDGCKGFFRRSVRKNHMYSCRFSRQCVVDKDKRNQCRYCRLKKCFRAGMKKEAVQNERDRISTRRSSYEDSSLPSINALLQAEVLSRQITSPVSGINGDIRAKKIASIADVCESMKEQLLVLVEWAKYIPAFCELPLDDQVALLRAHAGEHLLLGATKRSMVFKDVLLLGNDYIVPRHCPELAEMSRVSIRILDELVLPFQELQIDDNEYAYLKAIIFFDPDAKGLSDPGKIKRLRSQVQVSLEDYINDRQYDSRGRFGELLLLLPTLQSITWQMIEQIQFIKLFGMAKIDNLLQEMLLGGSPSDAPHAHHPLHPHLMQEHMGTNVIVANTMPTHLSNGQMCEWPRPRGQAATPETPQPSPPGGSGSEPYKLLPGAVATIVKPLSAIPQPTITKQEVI

As to `CCOC(=O)N(C)N=O`, the result in [1], in assay [2], in assay [3], in assay [4], in assay [5] and in assay [6] was inactive. Besides, the outcome in assay [7], in [8], in [9], in assay [10], in [11] and in assay [12] was inactive. In assay [13], the result was inactive.

For `O=C(NCNC(=O)NC1C(=O)NC(=O)N1CO)NC1C(=O)NC(=O)N1CO` (stereo not drawn), the molecule was called inactive in assay [1], in assay [14], in assay [2], in assay [3], in assay [4] and in assay [5]. Besides, the molecule was called inactive in assay [7], in assay [8], in assay [16], in assay [9], in [10] and in assay [11]. The outcome in assay [12] and in assay [18] was inactive. For the same molecule, the concentration at half-maximal activity (AC50) (usually the midpoint of the concentration-response curve, whichever way the signal moves) in assay [15] was 100 µM (active); in assay [17], 39.8 µM (active).

Regarding `CC(C)C(=O)Cl`, the molecule was called inactive in assay [1], in assay [14], in assay [2], in assay [3], in assay [4] and in assay [6]. For the same molecule, the call in [8], in assay [9] and in assay [17] was inactive.

For the molecule `CCC[N+](=O)[O-]`, the result in [14], in assay [3], in assay [4], in assay [5], in assay [15] and in assay [6] was inactive. The result in assay [19], in assay [7], in assay [8], in assay [16], in assay [10] and in assay [11] was inactive. Moreover, the result in [12], in [13] and in [18] was inactive.

Consider `COc1ccc(CO)cc1`, for which the molecule was called inactive in assay [14], in assay [2], in assay [4], in assay [5], in assay [6] and in [19]. Besides, the call in [7], in assay [8], in assay [20], in assay [9], in assay [17] and in assay [10] was inactive. In addition, the result in assay [11], in [12] and in [13] was inactive.

The values are drawn from PubChem BioAssay (EPA / NIEHS).
